Records with an inconclusive call do not appear. Active and inactive are the calls of the source. Calls follow the shape of the dose curve; as a rule, active = well fitted cell-killing curve with a large enough effect in the repeat runs; inconclusive = weak or mixed curves, or effect the other way; inactive = flat fitted curve, though single readings scatter.
Experiment: qHTS assay to identify small molecule agonists of the TGF-beta/Smad signaling pathway - cell viability counter screen (AID 1346829); also: top concentration of the series differs between compounds; nearly all actives have a fitted effect of over 45% in size
Conditions: SBE-bla HEK293T viability, CellTiter-Glo luminescence, 5 h; series mostly up to 76.8 µM; activity change, negative = cytotoxicity: at the top concentration
From the text: National Center for Advancing Translational Sciences [NCATS]
NIH Chemical Genomics Center [NCGC]
U.S. Environmental Protection Agency [EPA]
National Institutes of Environmental Health Sciences [NIEHS]
National Toxicology Program [NTP]
U.S. Food and Drug Administration [FDA]
Transforming growth factor beta (TGF-beta) superfamily consists of a large number of structurally related dimeric proteins that act as hormones or local mediators in regulating a wide range of biological functions. This superfamily includes TGF-betas themselves, the bone morphogenetic proteins (BMPs) and the activins. These ligands induce oligomerization of serine/threonine receptor kinases and phosphorylate the cytoplasmic signaling molecules of Smad protein family. CellSensor SBE-bla HEK 293T cell line (Life Technologies, Carlsbad, CA), responsive to TGF-beta was used to screen Tox21 10K compound library for identification of agonists/antagonists of the Smad signaling pathway. This cell line contains a beta-lactamase reporter gene under control of the Smad binding element (SBE) stably integrated into HEK 293T cells. Also cytotoxicity of the compounds was tested in parallel by measuring the cell viability using CellTiter-Glo assay system in the same wells.
Tox21 Assay Protocol Summary:
SBE-bla HEK 293T cells were dispensed at 4,000/well in 6 uL of assay medium into black wall/clear-bottom 1536-well plates using a Multidrop Combi (ThermoFisher Scientific, Waltham, MA) dispenser. After the assay plates were incubated at 37 C and 5% CO2 for an overnight, 23 nL of compounds dissolved in DMSO, positive controls or DMSO only was transferred to the assay plate by a Pintool station (Kalypsys, San Diego, CA). The assay plates were incubated at 37 C and 5% CO2 for 5 hr. One uL of LiveBLAzer B/G FRET substrate (Life Technologies) was added using a Flying Reagent Dispenser (FRD, Aurora Discovery, San Diego, CA) and the plates were incubated at room temperature for 2 hr. Fluorescence intensity (405 nm excitation, 460 nm and 530 nm emissions) was measured using an Envision plate reader (PerkinElmer, Shelton, CT). For cytotoxicity read, 4 uL of CellTiter-Glo reagent (Promega Corporation, Madison, WI) was added to each well of the assay plates using FRD. After 30min incubation at room temperature, the luminescence intensity was measured using ViewLux plate reader (PerkinElmer).
% is scaled to controls: 0 for no effect and ±100 for the full control effect.

SMILES	activity change, negative = cytotoxicity
C=CCOCC(O)CO (stereo not given)	-6.91% (inactive)
O=S(=O)(O)c1cccc(S(=O)(=O)O)c1	-5.73% (inactive)
CCCCS(=O)(=O)N[C@@H](Cc1ccc(OCCCCC2CCNCC2)cc1)C(=O)O	6.76% [at 35.3 µM] (inactive)
C[N+](C)(CCOc1ccccc1)Cc1cccs1	8.54% [at 35.3 µM] (inactive)
CC12CCC(C(=O)C1=O)C2(C)C (stereo not given)	8.91% (inactive)
CCOc1ccccc1OCC	15.8% (inactive)
CN1[C@@H]2CC[C@H]1CC(OC(=O)C(O)c1ccccc1)C2 (stereo not given in full)	5.09% [at 35.3 µM] (inactive)
O=S(=O)(O)c1cc(O)c(O)c(S(=O)(=O)O)c1	1.33% (inactive)
CN(C)CCN(C)CCN(C)C	1.72% (inactive)
Cc1ccc(C(=O)c2ccc(CC(=O)O)n2C)cc1	9.49% [at 35.3 µM] (inactive)
CC1=CC(=O)[C@H]2C[C@@H]1C2(C)C	-0.0333% (inactive)
O=C1CCCCCCCCCCCCCCO1	3.11% (inactive)
NO	6.59% (inactive)
CC(=O)Oc1cccc(C)c1	2.74% [at 35.3 µM] (inactive)
O=C(O)c1cn(C2CC2)c2cc(N3CCNCC3)c(F)cc2c1=O	7.06% [at 35.3 µM] (inactive)
CCCn1cc[n+](C)c1C	-2.18% (inactive)
CC(=O)c1ccc2ccccc2c1	5.69% (inactive)
CCOCC(C)O (stereo not given)	-3.34% (inactive)
Clc1cc(Cl)c(Cl)nc1Cl	-6.55% (inactive)
NCCCC(N)(C(=O)O)C(F)F (stereo not given)	-0.323% [at 35.3 µM] (inactive)

SMILES	activity change, negative = cytotoxicity
O=C(c1ccccc1)C1(O)CCCCC1	-11.7% (inactive)
CC1OC1C1CCC2(C)OC2C1 (stereo not given)	-7% (inactive)
CCC(C)(CCCC(C)C)OC(C)=O (stereo not given)	6.39% (inactive)
CCCCOCCOC(=O)COc1cc(Cl)c(Cl)cc1Cl	4.86% (inactive)
CN(C)[C@@H]1C(=O)C(C(=O)NCN2CCCC2)=C(O)[C@@]2(O)C(=O)C3=C(O)c4c(O)cccc4[C@@](C)(O)C3C[C@@H]12 (stereo not given in full)	-0.0817% [at 35.3 µM] (inactive)
CCCCN(CCC(=O)OCC)C(C)=O	3.02% (inactive)
Cc1ccccc1N=C(N)N=C(N)N	5.71% (inactive)
C[C@@H]1C[C@H]2[C@@H]3C[C@H](F)C4=CC(=O)C(Cl)=C[C@]4(C)[C@@]3(F)[C@@H](O)C[C@]2(C)[C@@]1(O)C(=O)CO	13.1% [at 35.3 µM] (inactive)
CCCCCC(C)N (stereo not given)	-19.3% [at 35.3 µM] (inactive)
CC(C)[C@H]1CC[C@@H](C)CC1=O	4.17% (inactive)
NC(N)=NCCN1CCCCCCC1	-17.1% [at 0.29 µM] (inactive)
CCN1CCOCC1	0.0886% (inactive)
CC1=CCC(O)(C(C)C)CC1 (stereo not given)	0.767% (inactive)
Nc1ccccn1	2.87% (inactive)
COc1cccc(OC)c1C(=O)N[C@@H]1C(=O)N2[C@@H]1SC(C)(C)[C@@H]2C(=O)O	5.77% [at 35.3 µM] (inactive)
CC(=O)N[C@H]1[C@H]([C@H](O)[C@H](O)CO)OC(C(=O)O)=C[C@@H]1N=C(N)N	5.37% [at 35.3 µM] (inactive)
O=C(O)CC(C(=O)O)S(=O)(=O)O (stereo not given)	-15.4% (inactive)
CCOC(=O)C(=O)CCCCCCl	-12.1% [at 35.3 µM] (inactive)
Cc1ccc(-c2ccccc2C#N)cc1	11.1% [at 35.3 µM] (inactive)
Nc1ccn([C@@H]2O[C@H](CO)[C@@H](O)C2(F)F)c(=O)n1	1.02% [at 35.3 µM] (inactive)

Reference: PubChem BioAssay (Tox21)
